Shiga toxin inh – blocks Shiga toxin action in Vero cells; inhibition, % at 38.7 µM; 290,000 tested, 9.2% active; Vero cells, Shiga toxin protein synthesis inhibition reporter; AID 2315; in the data active means inhibition mostly above about 28%, no sharp cut-off; inactive means mostly below about 43%
CHX counter – counter-screen for Shiga toxin inhibitors: cycloheximide protein synthesis inhibition. cell reporter, cycloheximide protein synthesis inhibition counterscreen. max response, %. 300,000 tested, 12% active. AID 2314; in the data active means max response mostly above about 13%, no sharp cut-off; inactive means mostly below about 14%; further: read at 38.3 µM for the half of the compounds with a filed dose
Pf growth 48h – inhibits P. falciparum growth in the first generation, 48 h. P. falciparum luciferase growth in erythrocytes, 48 h. 310,000 tested, 5.9% active. Potency, µM (series often up to 28.7 µM), usual class: inhibitors
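Growth was read as firefly luciferase luminescence after a 48 h, 37 C, 5% CO2 exposure of compounds to reporter-bearing P. falciparum cultures (0.1% parasitemia, 2% hematocrit final) in Albumax-supplemented RPMI 1640.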
LmPK inhibitor – inhibitors of Leishmania mexicana pyruvate kinase. Q27686. purified LmPK, Kinase-Glo ATP luminescence, 1 h. Potency, µM (doses to about 57.5 µM), usual class: inhibitors. 290,000 tested, 0.37% active
Target sequence (Q27686 whole entry, looked up): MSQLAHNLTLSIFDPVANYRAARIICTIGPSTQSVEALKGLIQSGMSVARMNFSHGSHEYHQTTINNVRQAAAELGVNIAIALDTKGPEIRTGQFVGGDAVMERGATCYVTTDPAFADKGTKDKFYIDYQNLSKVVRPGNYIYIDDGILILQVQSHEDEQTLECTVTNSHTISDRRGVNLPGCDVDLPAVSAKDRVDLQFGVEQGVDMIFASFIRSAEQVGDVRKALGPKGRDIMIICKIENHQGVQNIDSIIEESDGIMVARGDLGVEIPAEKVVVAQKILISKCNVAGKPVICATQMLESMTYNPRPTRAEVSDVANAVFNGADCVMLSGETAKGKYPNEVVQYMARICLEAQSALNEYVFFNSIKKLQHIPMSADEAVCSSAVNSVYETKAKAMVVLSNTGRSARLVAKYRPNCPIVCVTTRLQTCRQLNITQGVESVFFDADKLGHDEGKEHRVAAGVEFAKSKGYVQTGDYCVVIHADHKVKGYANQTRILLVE
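Purified LmPK (0.1 nM) converted ADP (0.1 mM) to ATP with PEP (0.5 mM) in imidazole buffer pH 7.2 with KCl and MgCl2, 1 h at room temperature. ATP was read by Kinase-Glo luminescence; data normalized to uninhibited and no-enzyme controls.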
Pf growth 96h – inhibits malaria parasite growth, 96 h; P. falciparum luciferase reporter growth, 96 h; Potency, µM (highest dose often 28.7 µM), hits mostly inhibitors; 320,000 tested, 6.9% active
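Compounds incubated with erythrocytes infected by luciferase-expressing P. falciparum (2% hematocrit, 0.05% parasitemia final) for 96 hours, 37 C in 5% CO2. Growth inhibition scored as decreased luciferase luminescence.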
Each line names hits and unclear results; the compound was inactive in the other large screens. An excerpt weighted towards active compounds, which were near 22% of everything screened. Unless noted, the call rests on the fitted dose curve; in most records, active means well fitted inhibition curve with a large enough effect; inconclusive means small, poorly fitted or top-dose-only effect, or another doubt; inactive means no such curve, though single readings can be large or run the other way.

COc1cc(OC)cc(C(=O)NCCOc2ccccc2)c1	Shiga toxin inh 77.2, CHX counter 31.4 (no result: Pf growth 48h)
CCOC(=O)N1CCc2c(sc3c2c(=O)n(Cc2ccccc2)c(=O)n3Cc2cccc(C)c2)C1	Pf growth 48h inconclusive
CCn1nc(C)c(/C=N/NC(=O)Cn2nc(C)cc2C)c1C	none
Fc1ccccc1N1CCN(C2CCN(Cc3c[nH]c4ccccc34)CC2)CC1	Pf growth 96h 3.7µM (no result: Pf growth 48h)
CC1=CC(=O)C(C(C)C)=C/C1=N/OS(=O)(=O)c1ccccc1	Pf growth 48h 0.465µM, Pf growth 96h inconclusive
Cc1cc(C)c2c(N)c(C(=O)C(C)(C)C)sc2n1	none
O=C(Nc1ccc(F)cc1F)c1cccn1-c1ncc(C(F)(F)F)cc1Cl	Pf growth 48h inconclusive, Pf growth 96h inconclusive
CCN=C1SC(C(=O)NCCc2ccccc2)CC(=O)N1CC (configuration not stated)	none
COc1ccc(Cl)cc1C(=O)NCc1ccc2c(c1)OCO2	Pf growth 48h inconclusive
O=C(Nc1ccccc1)C(=O)Nc1ccc2c(c1)N(C(=O)C1CC1)CCC2	none (no result: Shiga toxin inh, CHX counter, LmPK inhibitor)
Cc1ccc(C(=O)O/N=C(\N)c2ccccn2)cc1C	LmPK inhibitor inconclusive
CCC(C)NC(=O)Cc1c(C)c2cc3c(cc2oc1=O)OC(C)(C)CC3 (configuration not stated)	Shiga toxin inh 62.6, CHX counter 39.6
O=C(COC(=O)c1ccccn1)NC1CCCCC1	none
O=C(O)C1C(=O)NCC1c1ccccc1 (configuration not stated)	none
Cc1ccc(NC(=O)c2ccc(-c3nn(C)c(=O)c4ccccc34)cc2)cc1	Pf growth 96h 10µM (no result: Pf growth 48h)
CN1C(=O)C(C)(C)c2cc(S(=O)(=O)N3CCCC(C(=O)NCc4ccccc4Cl)C3)ccc21 (configuration not stated)	Pf growth 48h inconclusive, Pf growth 96h inconclusive
CN(Cc1nc2ccccc2c(=O)[nH]1)CC(O)COCc1ccco1 (configuration not stated)	Pf growth 96h 6.57µM
COc1ccc(CCC(=O)Nc2nnc(C(F)(F)F)s2)cc1	Pf growth 48h inconclusive, Pf growth 96h 14.7µM
Cc1cc(NC(=O)c2ccccc2O)nc(C)n1	none
CCCSc1nc(=O)n2cc(C)ccc2n1	Shiga toxin inh 57.1, CHX counter 33.0, Pf growth 96h inconclusive
CCOC(=O)c1c(NC(=O)C2=C(C)NC(=S)NC2c2ccc(C)cc2)sc(C)c1C (configuration not stated)	Pf growth 48h 12µM, Pf growth 96h inconclusive
O=S(=O)(CCN1C=CC(C(F)(F)F)=NCC1)c1ccc(Cl)cc1Cl	none
CCc1cc(C(=O)NCC(c2ccco2)N2CCCCC2)sc1C (configuration not stated)	Pf growth 48h 9.3µM, Pf growth 96h 5.9µM (no result: Shiga toxin inh, CHX counter, LmPK inhibitor)
O=C(CCl)Nc1c(C(=O)Nc2ccc3c(c2)OCCO3)oc2ccccc12	Shiga toxin inh 84.0, CHX counter 69.3, Pf growth 96h inconclusive
O=C1C(Oc2ccccc2)C(c2ccc3c(c2)OCO3)N1CCc1ccc(F)cc1 (configuration not stated)	Pf growth 48h inconclusive
O=C(CN(C(=O)c1csnn1)c1ccc(Cl)cc1)NCc1ccc2c(c1)OCO2	Pf growth 48h inconclusive
CCN=C1NN=C(c2cc(C)n(CCc3ccccc3)c2C)CS1	Shiga toxin inh 62, CHX counter 32, Pf growth 48h inconclusive, Pf growth 96h inconclusive
COCCNC(=O)C(c1ccncc1)N(Cc1ccccc1)C(=O)Cn1nnc2ccccc21 (configuration not stated)	Shiga toxin inh 42.2, CHX counter 33.3, Pf growth 96h inconclusive
CC[n+]1c(C)sc2cc(C)ccc21	Pf growth 48h inconclusive, Pf growth 96h inconclusive
CC(C)n1cnc2c(NCc3ccccc3)nc(NCc3ccccc3)nc21	Pf growth 48h 9.3µM, Pf growth 96h 9.3µM
CCn1cc(C(=O)NCC(OC)OC)c(=O)c2cc(S(=O)(=O)N3CCC(C)CC3)ccc21	Pf growth 96h inconclusive
Cc1c(N)cccc1-c1nc2ccccc2[nH]1	Shiga toxin inh 39, CHX counter 52
O=C(Cc1noc2ccccc12)NNC(=S)Nc1ccccc1	none
NS(=O)(=O)c1cccc(NC(=O)Nc2ccc(Cl)cc2)c1	Shiga toxin inh 87, CHX counter 36
CC(C)CNC(=O)COC(=O)c1ccc2c(c1)C(=O)N(Cc1ccco1)C2=O	none
CN1CCN(S(=O)(=O)c2ccc(NC(=O)COc3ccccc3Cl)cc2)CC1	Pf growth 48h inconclusive, Pf growth 96h inconclusive
COc1ccc(N2C3=C(CC4=C2CC(C)(C)CC4=O)C(=O)CC(C)(C)C3)cc1	Pf growth 48h 9.28µM, Pf growth 96h 13.1µM

Screening results from PubChem BioAssay.
